For some assays here: Potency and affinity values are given separately.
What was measured:
Design in all cases: scale not given: direction of the effect not stated beside the values
[1] = molecular target: Protein translocase subunit SecA (Escherichia coli (strain K12)) (UniProt P10408); test: Assay to Identify E. coli SecA ATPase Inhibitors; format: functional; settings: 30 µM
[2] = molecular target: T1, Ubiquitin-activating enzyme e1, putative (Leishmania donovani (strain BPK282A1)) (UniProt E9BSI1); test: Leishmania donovani Ubiquitin Activating Enzyme (LdE1); format: functional; settings: 30 µM
T1 sequence (whole entry): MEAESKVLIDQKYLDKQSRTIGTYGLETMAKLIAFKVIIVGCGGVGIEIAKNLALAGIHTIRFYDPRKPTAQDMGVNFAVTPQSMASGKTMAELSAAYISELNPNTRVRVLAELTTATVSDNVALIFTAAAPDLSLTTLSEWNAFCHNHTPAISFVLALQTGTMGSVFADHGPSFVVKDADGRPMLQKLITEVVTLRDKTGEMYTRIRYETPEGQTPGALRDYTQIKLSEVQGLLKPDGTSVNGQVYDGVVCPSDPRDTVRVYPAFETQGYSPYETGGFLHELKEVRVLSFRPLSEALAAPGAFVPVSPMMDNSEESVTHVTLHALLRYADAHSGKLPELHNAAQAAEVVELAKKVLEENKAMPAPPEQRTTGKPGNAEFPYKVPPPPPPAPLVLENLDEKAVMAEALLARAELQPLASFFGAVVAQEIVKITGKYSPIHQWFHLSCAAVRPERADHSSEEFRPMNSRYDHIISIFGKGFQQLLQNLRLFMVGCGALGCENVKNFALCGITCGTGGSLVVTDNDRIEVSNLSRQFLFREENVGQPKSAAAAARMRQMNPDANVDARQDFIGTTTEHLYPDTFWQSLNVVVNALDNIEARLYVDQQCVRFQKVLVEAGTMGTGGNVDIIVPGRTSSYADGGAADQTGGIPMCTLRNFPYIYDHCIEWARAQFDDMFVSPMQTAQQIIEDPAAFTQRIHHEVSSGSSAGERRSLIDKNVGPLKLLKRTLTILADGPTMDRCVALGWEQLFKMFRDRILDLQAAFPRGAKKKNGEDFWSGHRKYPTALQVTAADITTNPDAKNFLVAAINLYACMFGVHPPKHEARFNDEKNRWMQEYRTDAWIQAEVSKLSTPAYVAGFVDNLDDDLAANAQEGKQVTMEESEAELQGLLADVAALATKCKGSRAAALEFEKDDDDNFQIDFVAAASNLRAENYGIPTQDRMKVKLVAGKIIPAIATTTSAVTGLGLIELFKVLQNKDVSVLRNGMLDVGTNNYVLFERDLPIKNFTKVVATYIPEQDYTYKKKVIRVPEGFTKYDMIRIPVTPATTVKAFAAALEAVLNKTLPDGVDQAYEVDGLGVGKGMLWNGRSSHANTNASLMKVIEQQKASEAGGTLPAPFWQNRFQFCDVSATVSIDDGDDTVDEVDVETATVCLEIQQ

[3] = molecular target: AMP-activated protein kinase, AMPK (Homo sapiens) (UniProt P54646+O43741+P54619+Q9UGJ0+Q9Y478+Q13131+Q9UGI9); test: AMP-dependent Kinase enzyme assay. An in vitro enzyme assay that detects ADP turnover that is directly proportional to AMPK activity. This uses naive AMPK that is activated during the assay with MK-8722; format: functional; settings: 30 µM
[4] = molecular target: Sialic acid-binding Ig-like lectin 9 (Homo sapiens) (UniProt Q9Y336); test: Hs-Siglec9 ALPHAscreen SOP 20170721; settings: 10 µM
Trypanosoma cruzi = test: Trypanosoma cruzi phosphomannomutase and mannose-1-phosphate guanylyltransferase assay; format: functional; settings: 10 µM
[5] = molecular target: T2, Arginase-2, mitochondrial (Homo sapiens) (UniProt P78540); test: in vitro enzyme assay to detect the production of urea directly proportional to the activity of Arginase II; format: functional; settings: 33.3 µM; also: in the data most compounds retested in dose-response had high values
T2 sequence (whole entry): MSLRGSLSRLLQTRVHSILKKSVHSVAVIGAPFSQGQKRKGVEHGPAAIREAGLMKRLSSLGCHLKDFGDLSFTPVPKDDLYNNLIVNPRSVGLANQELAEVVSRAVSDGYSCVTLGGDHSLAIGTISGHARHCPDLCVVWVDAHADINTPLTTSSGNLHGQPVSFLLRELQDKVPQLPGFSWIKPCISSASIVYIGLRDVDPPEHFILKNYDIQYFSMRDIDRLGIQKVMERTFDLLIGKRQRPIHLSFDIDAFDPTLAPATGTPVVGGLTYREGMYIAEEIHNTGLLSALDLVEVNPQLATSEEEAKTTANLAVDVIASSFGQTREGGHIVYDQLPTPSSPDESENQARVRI

[6] = molecular target: T3, Proteasome subunit beta (Trypanosoma cruzi) (UniProt O96673); test: Trypanosoma cruzi proteasome chymotrypsin-like activity (TcProtChymo) assay.; also: in the data most compounds retested in dose-response had high values; format: functional; settings: 9.37 µM
T3 sequence (whole entry): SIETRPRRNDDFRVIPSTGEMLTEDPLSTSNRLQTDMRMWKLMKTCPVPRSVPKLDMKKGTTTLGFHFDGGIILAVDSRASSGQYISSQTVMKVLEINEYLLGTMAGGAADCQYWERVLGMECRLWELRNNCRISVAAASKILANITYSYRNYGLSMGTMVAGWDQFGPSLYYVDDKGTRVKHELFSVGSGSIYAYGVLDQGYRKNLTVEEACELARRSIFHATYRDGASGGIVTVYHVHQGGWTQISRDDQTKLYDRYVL

Homo sapiens = organism: Homo sapiens; test: To identify inhibition of the IFN signalling (Jak-Stat) pathway via expression of an eGFP reporter gene under the control of an IFN-stimulated response element (ISRE) containing MxA promoter.; format: functional; settings: 30 µM
[7] = molecular target: T4, Tyrosyl-tRNA synthetase, putative (Trypanosoma cruzi (strain CL Brener)) (UniProt Q4DSP6); test: Trypanosoma cruzi tyrosyl tRNA synthetase (TcYRS) _High Tyrosine SOP; format: functional; settings: 30 µM; also: in the data most compounds retested in dose-response had high values
T4 sequence (whole entry): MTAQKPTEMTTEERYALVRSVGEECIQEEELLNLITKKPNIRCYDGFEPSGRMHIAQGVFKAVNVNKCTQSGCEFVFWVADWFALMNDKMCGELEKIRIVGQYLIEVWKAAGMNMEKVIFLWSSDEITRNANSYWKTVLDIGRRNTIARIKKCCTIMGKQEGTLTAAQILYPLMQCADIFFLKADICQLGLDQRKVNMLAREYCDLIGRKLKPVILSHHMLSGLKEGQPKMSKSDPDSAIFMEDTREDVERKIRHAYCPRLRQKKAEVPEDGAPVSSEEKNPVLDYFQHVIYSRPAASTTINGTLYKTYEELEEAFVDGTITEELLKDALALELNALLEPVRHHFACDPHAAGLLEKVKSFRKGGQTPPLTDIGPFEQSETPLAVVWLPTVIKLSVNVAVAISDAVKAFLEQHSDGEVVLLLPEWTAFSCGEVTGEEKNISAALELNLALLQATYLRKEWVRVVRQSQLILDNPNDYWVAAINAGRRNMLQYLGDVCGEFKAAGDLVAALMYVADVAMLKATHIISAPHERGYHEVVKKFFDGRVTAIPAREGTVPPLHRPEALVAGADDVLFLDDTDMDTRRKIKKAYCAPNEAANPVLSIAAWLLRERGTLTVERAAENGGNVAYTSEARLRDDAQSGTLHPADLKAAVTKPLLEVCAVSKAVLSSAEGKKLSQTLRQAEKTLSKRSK

[8] = molecular target: T4, Tyrosyl-tRNA synthetase, putative (Trypanosoma cruzi (strain CL Brener)); test: Trypanosoma cruzi tyrosyl tRNA synthetase (TcYRS) SOP; format: functional; settings: 30 µM
[9] = molecular target: Chromo domain-containing protein 1 (Saccharomyces cerevisiae (strain ATCC 204508 / S288c) (Baker's yeast)) (UniProt P32657); test: ScCHD-1 Enzyme Inhibition Assay; format: functional; settings: 30 µM; also: in the data most compounds retested in dose-response had high values
Chain of Chromo domain-containing protein 1 (Saccharomyces cerevisiae (strain ATCC 204508 / S288c) (Baker's yeast)) (P32657 whole entry, the tested form may be a part): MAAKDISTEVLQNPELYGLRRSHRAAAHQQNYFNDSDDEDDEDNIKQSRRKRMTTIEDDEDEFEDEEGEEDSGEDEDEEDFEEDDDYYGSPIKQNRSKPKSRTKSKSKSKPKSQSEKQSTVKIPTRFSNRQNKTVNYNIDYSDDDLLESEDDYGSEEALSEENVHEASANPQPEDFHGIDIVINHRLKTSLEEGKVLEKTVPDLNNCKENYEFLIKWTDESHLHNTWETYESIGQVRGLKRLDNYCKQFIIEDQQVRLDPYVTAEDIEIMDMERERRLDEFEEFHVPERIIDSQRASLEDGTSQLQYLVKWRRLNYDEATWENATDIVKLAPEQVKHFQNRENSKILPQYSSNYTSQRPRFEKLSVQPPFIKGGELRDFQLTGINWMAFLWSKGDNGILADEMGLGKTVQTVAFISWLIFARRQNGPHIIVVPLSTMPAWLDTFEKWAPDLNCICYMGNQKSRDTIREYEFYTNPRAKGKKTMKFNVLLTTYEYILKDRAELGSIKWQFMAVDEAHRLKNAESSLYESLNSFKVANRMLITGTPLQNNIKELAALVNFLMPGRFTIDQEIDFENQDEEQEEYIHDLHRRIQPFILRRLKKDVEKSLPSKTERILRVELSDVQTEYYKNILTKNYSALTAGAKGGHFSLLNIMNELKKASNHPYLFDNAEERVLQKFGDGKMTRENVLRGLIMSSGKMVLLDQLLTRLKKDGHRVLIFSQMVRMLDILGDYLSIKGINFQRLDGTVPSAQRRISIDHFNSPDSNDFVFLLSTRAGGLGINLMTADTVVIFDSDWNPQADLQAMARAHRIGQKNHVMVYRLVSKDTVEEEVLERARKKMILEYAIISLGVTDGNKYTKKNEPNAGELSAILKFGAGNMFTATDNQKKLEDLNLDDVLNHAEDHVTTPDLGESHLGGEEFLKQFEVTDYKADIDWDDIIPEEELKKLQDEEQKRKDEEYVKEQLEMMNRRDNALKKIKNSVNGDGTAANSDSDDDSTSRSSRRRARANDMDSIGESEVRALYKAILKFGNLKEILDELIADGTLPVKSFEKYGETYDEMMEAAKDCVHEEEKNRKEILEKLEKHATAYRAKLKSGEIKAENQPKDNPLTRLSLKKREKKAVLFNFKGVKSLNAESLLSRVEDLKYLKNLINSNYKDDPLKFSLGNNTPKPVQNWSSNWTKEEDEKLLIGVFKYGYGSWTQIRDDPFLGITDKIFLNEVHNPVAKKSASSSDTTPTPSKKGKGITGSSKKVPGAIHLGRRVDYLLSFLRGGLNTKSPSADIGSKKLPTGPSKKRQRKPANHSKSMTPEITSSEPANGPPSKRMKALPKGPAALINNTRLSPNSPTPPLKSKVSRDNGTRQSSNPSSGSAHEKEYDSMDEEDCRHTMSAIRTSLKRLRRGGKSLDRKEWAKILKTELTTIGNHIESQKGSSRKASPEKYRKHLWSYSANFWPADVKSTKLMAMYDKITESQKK

Chain of Sialic acid-binding Ig-like lectin 9 (Homo sapiens) (Q9Y336 whole entry): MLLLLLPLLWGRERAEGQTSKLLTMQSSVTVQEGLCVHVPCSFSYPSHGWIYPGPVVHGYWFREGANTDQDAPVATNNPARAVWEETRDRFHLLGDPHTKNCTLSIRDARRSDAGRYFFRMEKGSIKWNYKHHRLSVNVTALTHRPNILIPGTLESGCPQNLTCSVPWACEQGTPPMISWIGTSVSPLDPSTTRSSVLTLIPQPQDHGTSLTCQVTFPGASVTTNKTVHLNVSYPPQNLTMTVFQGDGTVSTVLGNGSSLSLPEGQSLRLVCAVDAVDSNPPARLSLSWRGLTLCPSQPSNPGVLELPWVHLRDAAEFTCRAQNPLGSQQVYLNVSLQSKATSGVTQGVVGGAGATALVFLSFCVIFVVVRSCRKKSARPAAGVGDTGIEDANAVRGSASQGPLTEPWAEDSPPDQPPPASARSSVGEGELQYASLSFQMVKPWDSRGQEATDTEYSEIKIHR
Chain of Protein translocase subunit SecA (Escherichia coli (strain K12)) (P10408 whole entry): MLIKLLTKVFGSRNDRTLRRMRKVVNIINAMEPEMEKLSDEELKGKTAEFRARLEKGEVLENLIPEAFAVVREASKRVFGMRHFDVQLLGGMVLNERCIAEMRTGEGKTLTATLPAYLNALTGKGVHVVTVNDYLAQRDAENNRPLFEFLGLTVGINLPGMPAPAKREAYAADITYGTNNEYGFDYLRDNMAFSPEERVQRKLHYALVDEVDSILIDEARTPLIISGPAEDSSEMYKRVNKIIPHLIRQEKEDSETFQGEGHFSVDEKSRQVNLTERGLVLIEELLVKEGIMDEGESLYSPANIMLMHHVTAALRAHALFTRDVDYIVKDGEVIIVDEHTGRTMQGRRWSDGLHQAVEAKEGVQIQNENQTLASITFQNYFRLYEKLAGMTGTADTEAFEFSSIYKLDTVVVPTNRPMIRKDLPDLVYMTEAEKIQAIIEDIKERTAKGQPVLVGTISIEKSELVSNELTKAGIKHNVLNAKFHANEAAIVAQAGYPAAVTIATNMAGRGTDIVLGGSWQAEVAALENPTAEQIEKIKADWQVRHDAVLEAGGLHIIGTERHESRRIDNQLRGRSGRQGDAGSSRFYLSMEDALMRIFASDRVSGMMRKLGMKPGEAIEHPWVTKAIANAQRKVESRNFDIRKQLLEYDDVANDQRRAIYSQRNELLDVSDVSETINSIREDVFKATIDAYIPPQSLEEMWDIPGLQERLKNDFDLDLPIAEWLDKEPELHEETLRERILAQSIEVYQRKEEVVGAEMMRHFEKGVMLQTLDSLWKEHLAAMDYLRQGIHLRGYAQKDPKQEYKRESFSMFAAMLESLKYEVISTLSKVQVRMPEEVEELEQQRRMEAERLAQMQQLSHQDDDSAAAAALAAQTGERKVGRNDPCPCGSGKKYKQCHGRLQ

| Structure (SMILES) | Percent Effect [1] [%] | Percent Effect [2] [%] | Percent Effect [3] [%] | Percent Effect [4] [%] | Percent Effect (Trypanosoma cruzi) [%] | Percent Effect [5] [%] | Percent Effect [6] [%] | Percent Effect (Homo sapiens) [%] | Percent Effect [7] [%] | Percent Effect [8] [%] | Percent Effect [9] [%] |
| --- | --- | --- | --- | --- | --- | --- | --- | --- | --- | --- | --- |
| CCN(Cc1nc2c(cnn2C)c(=O)[nH]1)Cc1cccs1 | -4.13 | 15.6 | -1.29 | -13.1 | 4.6 | -10.3 | 15.3 | -0.846 | 7.62 | 25.9 | -21.1 |
| NC(=O)NCC(=O)N1C[C@H]2CC[C@@H]1CN(Cc1ccccc1)C2 | -4.49 | 5.48 | 6.44 | -9.32 | -0.979 | -6.82 | 11.4 | -13.6 | 6.45 | 7.5 | -5.72 |
| COC(=O)c1ccc(S(=O)(=O)NCc2cccnc2N(C)C)cc1 | -2.49 | 17.7 | 0.13 | -11 | -8.59 | -4.18 | 4.67 | 66.2 | -16.3 | 16.5 | -6.7 |
| CN(C)C(=O)N1CCc2c(CNc3ncccn3)cncc2C1 | -2.85 | 0 | -1 | 7.13 | 1.35 | -23.8 | 1.88 | -4.02 | 6.25 | 7.5 | -2.6 |
| COc1ccc(CNCCc2cc(F)cc3c2OCOC3)cc1O | -5.67 | 4.17 | -9.01 | 0.774 | -2.62 | -0.883 | 4.74 | 2.67 | 3.16 | 5.13 | -2.11 |
| CC(=O)NCCNC(=O)c1sc(-c2ccc(Cl)s2)nc1C | -6.51 | 10.8 | 5.52 | -4.05 | -5.29 | 1.29 | 4.67 | 11.1 | 0.99 | -79.3 | -0.599 |
| Cc1noc(C)c1CN1CCN(Cc2nccn2C)C(C)C1 (stereo unspecified) | 0.213 | 10.1 | -9.19 | 2.86 | -10.1 | 5.7 | 5.65 | 18.5 | -0.493 | 11.4 | -5.78 |
| Cc1oc(-c2ccco2)nc1CC(=O)N1CCC(C(O)C(F)(F)F)CC1 (stereo unspecified) | -2.39 | 0 | -2.68 | 2.74 | 6.76 | -4.42 | -5.58 | -30 | -0.952 | 9.41 | -13.1 |
| CSCc1nc(C(C)(C)NC(=O)OC(C)(C)C)no1 | -2.5 | 2.67 | -2.2 | 1.89 | 7.3 | -2.08 | 9.07 | -12.6 | -0.546 | 1.24 | 107 |
| CCN1CCN(CC(O)c2ccc(F)cc2)CC1 (stereo unspecified) | -4.5 | 2.7 | -2.92 | 3.74 | -2.92 | -0.401 | 3.96 | 3.68 | 5.42 | 13.6 | -6.3 |
| CCOC(C)c1nc(CN2CCC(CNC(C)=O)CC2)cs1 (stereo unspecified) | -1.27 | 0 | -5.03 | 0.273 | 1.93 | -2.86 | 8.97 | -19.2 | -0.529 | -2.44 | -2.65 |
| COCCNC(=O)[C@H]1C[C@@H]2CCN(Cc3ccoc3)C[C@H]2O1 | -1.42 | 8.11 | 5.25 | -7.78 | -8.7 | 7.96 | 23.2 | 2.97 | 0 | 7.69 | -1.51 |
| COC(=O)[C@H](C)NC(=O)c1cc(-c2cccc(Cl)c2)no1 | -6.04 | 5.26 | -4.37 | -0.548 | 2.43 | -4.73 | 21.2 | 6.45 | 5.32 | 10.4 | -8.08 |
| Cc1ccc(C(C)NC(=O)Nc2ccccc2CN2CCOCC2)o1 (stereo unspecified) | -5.3 | 5.41 | -1.54 | 9.05 | -2.64 | -5.21 | 9.19 | -2.32 | 7.53 | 8.64 | -0.483 |
| c1ccc(Cn2cc3c(n2)C(CNCc2ccco2)OCC3)nc1 (stereo unspecified) | -3.96 | 2.7 | 0.188 | 3.43 | -4.49 | 4.17 | 2.79 | -8.58 | 4.95 | 11 | -1.79 |
| CC(C)C(=O)N1CCN(Cc2cc(-c3ccncc3)nn2C)CC1 | -5.03 | 12.2 | -0.905 | 1.54 | 3.75 | -3.48 | 8.89 | 0.905 | -5.38 | 11.7 | -13.7 |
